PubChem BioAssay (EPA / NIEHS)
Inconclusive results are not listed. Active and inactive are the calls of the source. How the source made its calls, unless noted: active means hit-call score of the fitted dose curve at least 0.9, where 1 is the maximum; inactive means score below 0.9.

Tests used:
[1] = molecular target: Estrogen receptor (Homo sapiens) (UniProt P03372); assay: CCTE_Deisenroth_AIME_384WELL_LUC_Shift: CCTE's 384-well Estrogen Receptor Transactivation Assay with AIME metabolic competence data shift (ERTA luciferase; difference in metabolism positive and negative), Deisenroth Lab (AID 2284041);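 further: shift is response with S9 minus without S9 so positive means metabolism raised ER signal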
Method in brief: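 Chemicals (0.002–200 uM, 10 points) pre-incubated 2 h with alginate-encapsulated induced male Sprague Dawley rat liver S9 or S9-free, then medium applied 24 h to VM7Luc4E2 cells; luciferase. Endpoint is per-concentration difference, S9-positive minus negative.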

[2] = molecular target: human Caspase 5 (CASP5), CASP5 (gene 838) (UniProt P51878); assay: NVS_ENZ_hCASP5: NovaScreen (NVS) Enzymatic Assay for human Caspase 5 (CASP5) (AID 2283137; active means hit-call score of the fitted dose curve at least 0.9, where 1 is the maximum)
Method in brief: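 E. coli-derived enzyme, cell-free, 2 h incubation, fluorescence intensity. 25 uM duplicate single-point; hits → concentration series to 50 uM. DMSO baseline, positive/negative controls on every plate.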

[3] = molecular target: human Beta-secretase (BACE), BACE1 (gene 23621) (UniProt P56817); assay: NVS_ENZ_hBACE: NovaScreen (NVS) Enzymatic Assay for human Beta-secretase (BACE) (AID 2283140; active means hit-call score of the fitted dose curve at least 0.9, where 1 is the maximum;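 further: hits are inhibitors that reduce fluorescent substrate signal versus DMSO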)
Method in brief: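 Compounds were first tested in duplicate at 25 uM, then actives in concentration series, against recombinant BACE1 from SF9 cells. Enzyme activity was measured by fluorescence intensity 1 hour after dosing, with DMSO as negative control.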

[4] = molecular target: human Phosphoinositide 3-kinase alpha (PI3Ka), PIK3CA (gene 5290) (UniProt P42336); assay: NVS_ENZ_hPI3Ka: NovaScreen (NVS) Enzymatic Assay for human Phosphoinositide 3-kinase alpha (PI3Ka) (AID 2283196; active means hit-call score of the fitted dose curve at least 0.9, where 1 is the maximum)
Method in brief: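 Duplicate single-point screen (25 uM), then singleton dose-response (max 50 uM) for compounds meeting the threshold. Cell-free kinase reaction, 1 h; fluorescent mobility-shift readout.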

[5] = molecular target: Glucocorticoid receptor (Homo sapiens) (UniProt P04150); assay: NVS_NR_hGR: NovaScreen (NVS) Nuclear Receptor Binding Assay for human Glucocorticoid Receptor (GR) (AID 2283363; active means hit-call score of the fitted dose curve at least 0.9, where 1 is the maximum;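 further: activity is loss of specific radioligand binding signal relative to DMSO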)
Method in brief: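 Cell-free radioligand displacement assay on extracted human GR, read 16 h after dosing by filter-based scintillation counting. Screened in duplicate at 25 uM, then concentration series for actives; loss of signal versus DMSO baseline.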

[6] = STM_H9_OrnCyssISnorm_ratio: Stemina devTOX quickPredict H9 human embryonic stem cell (hESC)-based Assay for Ornithine (ORN):Cystine (CYSS) Ratio (AID 2283714; active means hit-call score of the fitted dose curve at least 0.9, where 1 is the maximum)
Method in brief: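 Undifferentiated H9 hESCs exposed 72 h, media and compound replaced every 24 h; final 24-h conditioned media deproteinized and analysed by UPLC-HRMS against C13 spike-ins. Value is the internal-standard-normalized ORN/CYSS ratio versus 0.1% DMSO.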

[7] = STM_H9_NormalizedViability: Cytotoxicity Assessment at 120 hours in the Stemina devTOX quickPredict H9 human embryonic stem cell (hESC)-based Assay (AID 2283784; active means hit-call score of the fitted dose curve at least 0.9, where 1 is the maximum)
Method in brief: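 Pluripotent H9 cells dosed, fresh medium plus compound q24h → cell layer read by CellTiter-Fluor → RFU blank-corrected, normalized to DMSO 0.1% mean. Loss-of-signal fit, DMSO as baseline.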

[8] = CCTE_Shafer_MEA_acute_spike_number: CCTE's Neural Acute Assay for Total Number of Spikes, Shafer Lab (AID 2284008)
Method in brief: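 Read-out is the total spike count over 40 min, expressed as percent change from each well's own pre-treatment baseline and fitted in the loss direction against DMSO. Rat cortical neurons were exposed at 0.03-40 uM on DIV 13 or 15.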

[9] = CCTE_Shafer_MEA_acute_firing_rate_mean: CCTE's Neural Acute Assay for Mean Firing Rate, Shafer Lab (AID 2284009);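 further: analyzed for loss of signal so actives lower firing rate relative to DMSO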
Method in brief: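 Rat primary cortical neurons on 48-well MEA plates, dosed at 0.03-40 uM on DIV 13 or 15; 40 min spontaneous activity recorded at 37 C before and after compound. Spike rate per electrode averaged per well, expressed as percent change from baseline.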

[10] = CCTE_Shafer_MEA_acute_burst_number: CCTE's Neural Acute Assay for Single-Electrode Bursts, Shafer Lab (AID 2284013)
Method in brief: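 Primary rat cortical neurons on 16-electrode MEA wells, treated on DIV 13 or 15 with compound at 0.03-40 uM. Single-electrode burst count from 40-min recordings at 37 C before and after exposure; percent change from baseline per well, DMSO negative control.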

[11] = CCTE_Shafer_MEA_acute_burst_duration_mean: CCTE's Neural Acute Assay for Mean Burst Duration, Shafer Lab (AID 2284014);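 further: hits are decreases in mean burst duration relative to DMSO controls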
Method in brief: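 Rat primary cortical neurons on 48-well MEA, treated at DIV 13 or 15 with 0.03-40 uM in at least 3 wells. Value is percent change in mean burst duration, comparing 40 min recordings at 37 C before and during exposure.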

[12] = CCTE_Shafer_MEA_acute_per_burst_spike_number_mean: CCTE's Neural Acute Assay for Average Number of Spikes Per Burst, Shafer Lab (AID 2284015);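 further: hits are decreases in mean spikes per burst versus baseline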
Method in brief: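 We recorded spontaneous network firing of rat cortical neurons for 40 min before and 40 min during exposure to compound at 0.03-40 uM, at 37 C. Spikes were detected adaptively at 8x rms noise, and the change in average spikes per burst was fitted against DMSO.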

[13] = CCTE_Shafer_MEA_acute_interburst_interval_mean: CCTE's Neural Acute Assay for Mean Interburst Interval, Shafer Lab (AID 2284016);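 further: percent change of mean interburst interval versus each well's own pre-dose baseline; curves fitted for decrease in interburst interval relative to DMSO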
Method in brief: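 MEA recording of spontaneous network bursting in primary rat cortical cultures; mean interburst interval was compared before and after a 40-min compound exposure (0.03-40 uM) and expressed as percent change, relative to DMSO.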

[14] = CCTE_Shafer_MEA_acute_burst_percentage_mean: CCTE's Neural Acute Assay for Percentage of Spikes in a Burst, Shafer Lab (AID 2284017);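 further: curve fitted for loss of signal so potency reflects decreased burst percentage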
Method in brief: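 Compounds were tested at 0.03-40 uM on primary rat cortical neuron networks grown over microelectrodes, with at least three wells per compound. Spontaneous firing was recorded for 40 min before and 40 min after dosing, and the change in burst percentage was computed per well.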

[15] = CCTE_Shafer_MEA_acute_burst_percentage_std: CCTE's Neural Acute Assay for Standard Deviation of Burst Percentage, Shafer Lab (AID 2284018);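 further: fitted in the negative direction so actives lower burst percentage SD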
Method in brief: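 Rat primary cortical neurons on 48-well MEAs, DIV 13 or 15, 37 C. 40-min baseline then 40-min recording with compound (0.03-40 uM); well-level SD of per-electrode burst spike percentage, expressed as percent change from baseline.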

[16] = CCTE_Shafer_MEA_acute_per_network_burst_spike_number_mean: CCTE's Neural Acute Assay for Average Number of Spikes in a Network Burst, Shafer Lab (AID 2284019)
Method in brief: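 Rat primary cortical neurons on 48-well MEA at DIV 13 or 15, 37 C; compounds 0.03-40 uM, at least three wells each. 40-min baseline then 40-min exposure recording; percent change in mean spikes per network burst.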

[17] = CCTE_Shafer_MEA_acute_per_network_burst_spike_number_std: CCTE's Neural Acute Assay for Standard Deviation of Number of Spikes in a Network Burst, Shafer Lab (AID 2284020);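 further: fitted for decrease in spike-number SD versus DMSO so actives lower it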
Method in brief: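 Rat primary cortical neurons on 48-well MEA (16 electrodes/well), treated DIV 13 or 15 at 0.03-40 uM, ≥3 wells per compound. 40 min recordings at 37 C before and after dosing; value is percent change in network-burst spike-number SD, negative direction vs DMSO.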

[18] = CCTE_Shafer_MEA_acute_per_network_burst_electrodes_number_mean: CCTE's Neural Acute Assay for Mean Number of Electrodes in a Network Burst, Shafer Lab (AID 2284021);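 further: curves fitted for decreases only so hits reduce electrodes per burst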
Method in brief: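 Primary rat cortical networks, mwMEA, 37 C. 20 min stabilization, 40 min baseline, compound 0.03-40 uM, 40 min re-record. Wells need >=10 active electrodes; percent change per well, negative fitting direction.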

[19] = CCTE_Shafer_MEA_acute_network_burst_percentage: CCTE's Neural Acute Assay for Percentage of Network Bursts, Shafer Lab (AID 2284022);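 further: curves fitted for loss so actives lower network burst percentage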
Method in brief: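 Readout is the fraction of spikes falling in network bursts, expressed as per-well percent change from a 40-min pre-exposure baseline. Primary rat cortical neurons on MEA were exposed to 0.03-40 uM compound on DIV 13 or 15 and recorded for 40 min at 37 C.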

[20] = CCTE_Shafer_MEA_acute_cross_correlation_HWHM: CCTE's Neural Acute Assay for Cross Correlation at Half Width at Half Maximum, Shafer Lab (AID 2284026);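 further: percent change per well from pre-dose baseline in spike cross-correlogram half width; hits are a decrease in cross-correlogram half width relative to DMSO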
Method in brief: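 Rat cortical neuron cultures on microelectrode arrays were equilibrated 20 min at 37 C, recorded 40 min at baseline, then 40 min after compound addition (0.03-40 uM, ≥3 wells). Spikes were detected at 8x rms noise after 300-5000 Hz band-pass filtering.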

Glucocorticoid receptor (Homo sapiens), sequence (P04150 whole entry, looked up): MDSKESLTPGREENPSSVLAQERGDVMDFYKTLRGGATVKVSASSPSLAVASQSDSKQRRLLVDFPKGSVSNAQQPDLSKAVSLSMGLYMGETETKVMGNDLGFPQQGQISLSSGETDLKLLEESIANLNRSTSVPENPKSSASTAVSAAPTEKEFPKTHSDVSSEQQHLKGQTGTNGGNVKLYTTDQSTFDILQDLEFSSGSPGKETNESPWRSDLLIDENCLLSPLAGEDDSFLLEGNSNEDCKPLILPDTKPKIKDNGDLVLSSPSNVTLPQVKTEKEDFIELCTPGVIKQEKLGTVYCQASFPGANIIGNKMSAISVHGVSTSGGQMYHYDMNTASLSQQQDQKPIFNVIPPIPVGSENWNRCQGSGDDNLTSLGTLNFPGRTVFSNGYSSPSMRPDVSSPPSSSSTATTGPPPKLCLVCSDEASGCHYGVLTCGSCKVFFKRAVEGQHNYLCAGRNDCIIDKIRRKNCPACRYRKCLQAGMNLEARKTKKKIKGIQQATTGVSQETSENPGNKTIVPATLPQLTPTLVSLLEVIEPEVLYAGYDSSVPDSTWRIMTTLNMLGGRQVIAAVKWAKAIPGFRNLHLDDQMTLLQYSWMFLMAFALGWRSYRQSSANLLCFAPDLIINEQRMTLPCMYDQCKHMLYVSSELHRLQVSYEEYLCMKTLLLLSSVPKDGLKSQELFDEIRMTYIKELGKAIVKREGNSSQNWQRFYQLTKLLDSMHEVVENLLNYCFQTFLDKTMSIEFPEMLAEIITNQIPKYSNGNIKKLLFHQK
human Phosphoinositide 3-kinase alpha (PI3Ka), PIK3CA (gene 5290), sequence (P42336 whole entry, looked up): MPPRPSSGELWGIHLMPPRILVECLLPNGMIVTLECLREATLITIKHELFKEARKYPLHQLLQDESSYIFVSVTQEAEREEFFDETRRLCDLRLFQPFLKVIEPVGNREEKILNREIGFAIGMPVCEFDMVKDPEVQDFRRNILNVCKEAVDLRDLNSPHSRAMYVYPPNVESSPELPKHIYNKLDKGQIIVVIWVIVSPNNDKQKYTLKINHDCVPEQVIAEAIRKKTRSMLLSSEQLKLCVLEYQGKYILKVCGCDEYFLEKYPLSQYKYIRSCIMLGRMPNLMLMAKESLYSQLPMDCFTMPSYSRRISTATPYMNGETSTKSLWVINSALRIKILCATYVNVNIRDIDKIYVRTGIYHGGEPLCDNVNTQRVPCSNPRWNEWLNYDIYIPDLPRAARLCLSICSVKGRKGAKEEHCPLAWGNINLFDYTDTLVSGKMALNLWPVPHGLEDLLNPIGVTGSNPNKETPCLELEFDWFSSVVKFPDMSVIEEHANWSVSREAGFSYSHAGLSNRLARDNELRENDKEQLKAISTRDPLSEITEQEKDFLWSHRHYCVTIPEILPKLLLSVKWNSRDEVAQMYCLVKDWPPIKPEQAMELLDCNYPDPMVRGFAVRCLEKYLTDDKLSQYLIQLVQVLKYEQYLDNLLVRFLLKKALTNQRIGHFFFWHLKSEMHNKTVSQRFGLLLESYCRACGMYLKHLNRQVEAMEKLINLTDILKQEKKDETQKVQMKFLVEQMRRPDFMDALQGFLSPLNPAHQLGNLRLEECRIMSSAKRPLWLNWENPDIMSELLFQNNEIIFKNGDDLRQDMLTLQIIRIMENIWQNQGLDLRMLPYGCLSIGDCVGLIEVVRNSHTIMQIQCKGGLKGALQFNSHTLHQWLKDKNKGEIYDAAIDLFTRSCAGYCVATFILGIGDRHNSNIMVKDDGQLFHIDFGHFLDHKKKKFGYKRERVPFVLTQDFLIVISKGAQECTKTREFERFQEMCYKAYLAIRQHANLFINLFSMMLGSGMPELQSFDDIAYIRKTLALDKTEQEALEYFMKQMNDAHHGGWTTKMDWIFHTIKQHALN
human Caspase 5 (CASP5), CASP5 (gene 838), sequence (P51878 whole entry, looked up): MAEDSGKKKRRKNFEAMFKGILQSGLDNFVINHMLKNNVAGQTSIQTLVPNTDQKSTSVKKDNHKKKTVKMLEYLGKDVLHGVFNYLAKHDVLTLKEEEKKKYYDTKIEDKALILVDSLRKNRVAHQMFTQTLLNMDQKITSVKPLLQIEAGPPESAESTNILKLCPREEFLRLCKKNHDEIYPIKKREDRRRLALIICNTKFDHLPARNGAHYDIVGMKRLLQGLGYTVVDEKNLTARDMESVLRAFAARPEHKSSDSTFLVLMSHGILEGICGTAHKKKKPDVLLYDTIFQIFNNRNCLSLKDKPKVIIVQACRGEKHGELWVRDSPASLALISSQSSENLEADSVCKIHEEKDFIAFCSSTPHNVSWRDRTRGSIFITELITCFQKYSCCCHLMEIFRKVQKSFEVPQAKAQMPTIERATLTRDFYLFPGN
human Beta-secretase (BACE), BACE1 (gene 23621), sequence (P56817 whole entry, looked up): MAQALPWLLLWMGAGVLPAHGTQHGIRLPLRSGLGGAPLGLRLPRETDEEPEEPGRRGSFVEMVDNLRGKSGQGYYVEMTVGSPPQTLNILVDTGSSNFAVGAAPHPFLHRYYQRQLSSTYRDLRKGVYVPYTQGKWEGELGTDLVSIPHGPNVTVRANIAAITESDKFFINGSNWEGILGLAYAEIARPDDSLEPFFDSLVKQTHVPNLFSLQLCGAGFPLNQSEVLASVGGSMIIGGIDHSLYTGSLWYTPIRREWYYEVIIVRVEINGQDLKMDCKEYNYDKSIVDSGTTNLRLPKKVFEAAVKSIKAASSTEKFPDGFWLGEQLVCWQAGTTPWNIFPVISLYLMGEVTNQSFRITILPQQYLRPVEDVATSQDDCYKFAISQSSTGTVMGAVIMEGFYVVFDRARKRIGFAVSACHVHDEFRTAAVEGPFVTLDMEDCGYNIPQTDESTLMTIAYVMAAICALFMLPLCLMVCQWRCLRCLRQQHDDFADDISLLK
Estrogen receptor (Homo sapiens), sequence (P03372 whole entry, looked up): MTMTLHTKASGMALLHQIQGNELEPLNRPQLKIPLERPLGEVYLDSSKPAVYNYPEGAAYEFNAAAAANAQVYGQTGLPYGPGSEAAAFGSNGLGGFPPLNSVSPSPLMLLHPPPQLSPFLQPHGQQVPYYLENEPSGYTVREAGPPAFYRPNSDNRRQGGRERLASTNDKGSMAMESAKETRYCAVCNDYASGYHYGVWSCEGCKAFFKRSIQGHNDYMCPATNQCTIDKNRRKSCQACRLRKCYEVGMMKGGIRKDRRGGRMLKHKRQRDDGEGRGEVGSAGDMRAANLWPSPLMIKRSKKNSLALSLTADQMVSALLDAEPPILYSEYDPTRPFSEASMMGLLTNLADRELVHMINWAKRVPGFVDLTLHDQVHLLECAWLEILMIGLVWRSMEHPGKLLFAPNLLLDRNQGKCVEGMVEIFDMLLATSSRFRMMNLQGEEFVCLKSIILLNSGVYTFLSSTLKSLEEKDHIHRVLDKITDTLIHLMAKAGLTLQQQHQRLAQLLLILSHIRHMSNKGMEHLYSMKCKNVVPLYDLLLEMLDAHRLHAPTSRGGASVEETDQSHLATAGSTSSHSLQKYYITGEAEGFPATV

Structure (SMILES) | outcome [1] | AC50 [2] | AC50 [3] | AC50 [4] | AC50 [5] | AC50 [6] | outcome [7] | outcome [8] | outcome [9] | outcome [10] | outcome [11] | outcome [12] | outcome [13] | AC50 [14] | outcome [15] | outcome [16] | outcome [17] | outcome [18] | outcome [19] | outcome [20]
CCCC=NO | inactive |  |  |  |  |  |  |  |  |  |  |  |  |  |  |  |  |  |  | 
O=c1c2ccccc2c(=O)c2c1cc(Cl)c1[nH]c3c([nH]c12)c(Cl)cc1c(=O)c2ccccc2c(=O)c13 |  | 296 nM (active) | 12.4 µM (active) | 4.37 µM (active) | 12.9 µM (active) | 10 µM (active) | inactive | inactive | inactive | inactive | inactive | inactive | inactive | 21 µM (active) | inactive | inactive | inactive | inactive | inactive | inactive
